Compound activity: PubChem BioAssay, The Scripps Research Institute Molecular Screening Center
A selection: hits, their analogues and other compounds. The true share with any hit is near 3.2%.
sPLA2-III inh = Blocks human group III sPLA2 activity; Q9NZ20; QFRET BODIPY PC-A2 liposome hydrolysis, fluorescence; inhibition, % at 12.2 µM; 370,000 compounds, 0.56% hits; AID 743126;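 active means inhibition above mean plus 3 SD of compounds lying within the high and low control bounds, cut at about 19% in these data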
Target sequence (Q9NZ20 whole entry, looked up): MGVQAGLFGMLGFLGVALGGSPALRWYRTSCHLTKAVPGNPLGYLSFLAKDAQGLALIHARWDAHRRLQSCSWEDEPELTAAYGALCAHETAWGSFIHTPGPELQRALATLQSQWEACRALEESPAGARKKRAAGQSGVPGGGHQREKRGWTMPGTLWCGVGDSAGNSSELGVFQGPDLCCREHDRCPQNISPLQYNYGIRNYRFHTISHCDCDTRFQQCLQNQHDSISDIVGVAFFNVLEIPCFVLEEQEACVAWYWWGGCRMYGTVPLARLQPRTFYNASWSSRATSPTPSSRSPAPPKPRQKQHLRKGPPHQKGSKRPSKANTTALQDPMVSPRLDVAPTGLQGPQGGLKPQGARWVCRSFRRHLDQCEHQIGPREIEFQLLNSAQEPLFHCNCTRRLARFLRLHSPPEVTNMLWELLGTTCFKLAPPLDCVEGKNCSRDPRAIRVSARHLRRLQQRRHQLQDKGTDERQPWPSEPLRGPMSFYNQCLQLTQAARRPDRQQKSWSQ
rCAG binder = molecules binding r(CAG) RNA repeats | r(CAG) RNA repeat, TO-PRO-1 dye displacement fluorescence | inhibition, % at 3 µM | 370,000 compounds, 1.3% hits;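 active means inhibition above the plate cutoff, the mean of all test compounds on that plate plus 3 SD, cut at about 35% in these data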;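 further: higher means more dye released from RNA so lower well fluorescence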
PG9 Ab binder = small molecules binding HIV-1 gp120 antibody PG9. 360,000 compounds, 0.43% hits. inhibition, % at 6.7 µM. TR-FRET gp120-PG9 antibody binding; in the data active means inhibition above about 8.5%
MsrA inhibitor = inhibits bovine methionine sulfoxide reductase A; purified bovine MsrA, absorbance read-out; inhibition, % at 15.5 µM; 360,000 compounds, 0.75% hits; AID 651718; in the data active means inhibition above about 4.5%
bovine MsrA act = activates bovine MsrA enzyme | purified bovine MsrA, absorbance read-out | activation, % at 10.6 µM | 360,000 compounds, 0.3% hits | AID 602163; in the data active means activation above about 7.5%
PG9 bind confirm = confirmation of small molecules binding HIV-1 gp120 antibody PG9 | shares compounds with PG9 Ab binder | TR-FRET PG9 antibody binding, biochemical | inhibition, % at 6.7 µM | 1,500 compounds, 90% hits | AID 651571; in the data active means inhibition above about 9%
PGV04 Ab binding = PGV04 control antibody binding, counter-screen | shares compounds with PG9 Ab binder | TR-FRET PGV04 antibody-gp120 binding, biochemical | inhibition, % at 6.7 µM | 1,500 compounds, 95% hits; in the data active means inhibition above about 9.5%
PG9 binder DR = small molecules binding HIV-1 gp120 antibody PG9; shares compounds with PG9 Ab binder; IC50, µM; TR-FRET PG9 antibody-gp120 binding inhibition; 95 tested, under 10 active; in the data active means IC50 below about 10 µM
PGV04 DR counter = PGV04 binding, dose response counter-screen | TR-FRET binding to control antibody PGV04 | IC50, µM | shares compounds with PG9 Ab binder | 95 compounds, 20% hits
PG126 binding DR = PG126 binding, dose response counter-screen | TR-FRET binding to antibody PG126, counterscreen | AID 651939 | 95 compounds, 20% hits | shares compounds with PG9 Ab binder | IC50, µM
Of the large screens only hits and unclear results are named; the others gave an inactive call (follow-up assays come after a bar, where shown). Unless noted, no stated cut-off is given here; in the data, active means IC50 below about 9 µM; inactive means the rest.

Cc1c(Cl)c(-c2n[nH]c(=S)n2-c2ccc(F)cc2)nn1C	PG9 Ab binder 10.4 | PG9 bind confirm 11.9 | PGV04 Ab binding 10.8 | PG9 binder DR inactive | PGV04 DR counter inactive | PG126 binding DR inactive
COc1ccc(-c2oc3ccc(N4CCOCC4)cc3c2/C=C/c2ccc(OC)c(OC)c2)cc1	PG9 Ab binder 10.4 | PG9 bind confirm 15.3 | PGV04 Ab binding 28.2
O=C(COC(=O)c1ccccc1O)NNC(=O)c1ccc(Br)cc1	PG9 Ab binder 9.5 | PG9 bind confirm 13.9 | PGV04 Ab binding 25.2
Cn1cc(Cl)c(-c2n[nH]c(=S)n2-c2ccccc2)n1	PG9 Ab binder 16.1 | PG9 bind confirm 14.7 | PGV04 Ab binding 17.0
CCCn1c(=O)c(C(=O)NNC(=O)c2ccccc2[N+](=O)[O-])c(O)c2ccccc21	none
O=S(=O)(N[C@@H]1CCCC[C@@H]1N1CCOCC1)c1ccc(Cl)cc1	none (no result: rCAG binder, PG9 Ab binder, MsrA inhibitor, bovine MsrA act)
CC(=O)c1cccc(NC(=O)CNC(=O)c2sc3ccccc3c2Cl)c1	PG9 Ab binder 14.6 | PG9 bind confirm 17.0 | PGV04 Ab binding 40.6
CC(=O)NC(CSc1cc(C)nc2ccc(Br)cc12)C(=O)O (centres undefined)	PG9 Ab binder 20.7 | PG9 bind confirm 34.5 | PGV04 Ab binding 49.7
CCCn1c(/C=C/c2cc[n+](C)cc2)nc2ccccc21	PG9 Ab binder 10.2 | PG9 bind confirm 13.0 | PGV04 Ab binding 15.3
O=C(Nc1nc2ccccc2c(=O)s1)c1ccc(F)cc1Cl	PG9 Ab binder 70.7 | PG9 bind confirm 60.0 | PGV04 Ab binding 77.2
CN(CC(=O)Nc1ccc(F)cc1)C(=O)CCc1nc2sc3c(c2c(=O)[nH]1)CCCC3	PG9 Ab binder 15 | PG9 bind confirm 13 | PGV04 Ab binding 31
COc1ccc(S[C@]2(C(=O)N3CCCC3)CC(=O)N(c3ccsc3)[C@@H]2c2ccc(OC)cc2)cc1	none (no result: PG9 Ab binder, MsrA inhibitor, bovine MsrA act)
COc1cccc(C2/C(=C(\O)c3ccc4c(c3)OCCO4)C(=O)C(=O)N2Cc2cccnc2)c1 (centres undefined)	PG9 Ab binder 23 | PG9 bind confirm 30 | PGV04 Ab binding 35
CCCCn1c(SCC(=O)c2ccc(OCC)cc2)nc2cc(S(N)(=O)=O)ccc21	PG9 Ab binder 19.0 | PG9 bind confirm 22.1 | PGV04 Ab binding 35.3
Cc1nc(SCCc2nc3ccccc3[nH]2)c2oc3ccccc3c2n1	PG9 Ab binder 29 | PG9 bind confirm 11 | PGV04 Ab binding 13
Cc1onc(-c2c(F)cccc2Cl)c1C(=O)Nc1nnc(C(F)(F)F)s1	PG9 Ab binder 24.4 | PG9 bind confirm 29.5 | PGV04 Ab binding 41.8
CCOC(=O)Cc1csc(NC(=O)Cc2ccccc2)n1	none
O=C(Nc1nnc(SCc2ccccc2)s1)c1cc2c(s1)CCCC2	PG9 Ab binder 9.7 | PG9 bind confirm 21 | PGV04 Ab binding 17 | PG9 binder DR inactive | PGV04 DR counter inactive | PG126 binding DR inactive
CCC(=O)c1cn(CC(=O)Nc2ccccc2Cl)c2ccccc12	PG9 Ab binder 11 | PG9 bind confirm 14 | PGV04 Ab binding 15
O=C(OCC#CCSc1nnc(-c2ccccc2)o1)c1ccc(F)cc1	none (no result: rCAG binder, PG9 Ab binder, MsrA inhibitor, bovine MsrA act)
O=C(Nc1nc(=O)c2ccccc2s1)c1ccc(F)cc1	PG9 Ab binder 41.5 | PG9 bind confirm 65.8 | PGV04 Ab binding 78.0
COC(=O)[C@]12C[C@H](CC(=O)NCc3cccs3)C(=O)N(Cc3cccc4ccccc34)C1=C[C@H](C(C)C)O[C@@H]2C1CC1	none (no result: PG9 Ab binder, MsrA inhibitor, bovine MsrA act)
Cc1nc(SCC(=O)NC(C)c2ccccc2)c2oc3ccccc3c2n1 (centres undefined)	PG9 Ab binder 15 | PG9 bind confirm inactive | PGV04 Ab binding 9.6
Cc1[nH][nH]c(=O)c1N=Nc1ccccc1Cl	none
COc1ccc(/C=C2\N=C(c3ccc(C)cc3)OC2=O)cc1	none
N#C/C(=C\c1ccc(OCc2ccc(Cl)cc2)cc1)C(=O)Nc1cccc(C(=O)O)c1	none
O=C(NCC(c1ccc(F)cc1)N1CCOCC1)c1ccc(OCc2ccccc2)cc1 (centres undefined)	PG9 Ab binder 17.2 | PG9 bind confirm 16.7 | PGV04 Ab binding 21.7
CC(=O)Nc1ccc(-c2cc(-c3ccccc3)nc(-c3ccccc3)n2)cc1	none
C[C@]12c3[nH]c4ccccc4c3CCN1C(=O)C(CC(=O)NCCCn1ccnc1)C[C@@H]2C(=O)N1CCOCC1 (some centres undefined)	PG9 Ab binder 14.9 | PG9 bind confirm inactive | PGV04 Ab binding 9.3
Cc1cccc(NC(=O)CNC(=O)c2sc3ccccc3c2Cl)n1	PG9 Ab binder 11.8 | PG9 bind confirm inactive | PGV04 Ab binding 40.9
CCN(CC)C(=O)Cn1ncc2c1-c1ccccc1OC2	none
COCCN(C(=O)CSc1nc2ccccc2s1)c1c(N)n(Cc2ccccc2)c(=O)[nH]c1=O	none
Cc1nc(SCC(=O)Nc2ccccc2)c2oc3ccccc3c2n1	PG9 Ab binder 95 | PG9 bind confirm 96 | PGV04 Ab binding 99
O=C1C(=O)N(Cc2cccnc2)C(c2cccc(F)c2)/C1=C(/O)c1ccc2c(c1)OCO2 (centres undefined)	PG9 Ab binder 21 | PG9 bind confirm 44 | PGV04 Ab binding 52
CC[C@@]1(O)C(=O)OCc2c1cc1n(c2=O)Cc2cc3c(CN(C)C)c(O)ccc3nc2-1	PG9 Ab binder 12.4 | PG9 bind confirm 11.9 | PGV04 Ab binding 19.6
C[C@@H]1CCN(C2CC2)S(=O)(=O)c2ccc(N3CCC[C@@H]3CO)cc2O1	none (no result: PG9 Ab binder, MsrA inhibitor, bovine MsrA act)
COC(=O)[C@]1(CNC(=O)C(C)(C)C)CC(=O)N(Cc2ccc(Cl)cc2)[C@@H]1c1ccc(OC)cc1	none (no result: PG9 Ab binder, MsrA inhibitor, bovine MsrA act)
Cc1nc(SCC(=O)NCc2ccccc2)c2c(=O)n(C)c(=O)n(C)c2n1	PG9 Ab binder 14 | PG9 bind confirm inactive | PGV04 Ab binding inactive
COc1ccc(CC(=O)OCc2cc3ccc(C)cc3[nH]c2=O)cc1	PG9 Ab binder 16.7 | PG9 bind confirm 18.1 | PGV04 Ab binding 30.2
Nc1ccc(-c2nc3ccc(-c4nc5ccccc5o4)cc3[nH]2)cc1	PG9 Ab binder 10.3 | PG9 bind confirm 10.3 | PGV04 Ab binding 20.5
COC(=O)c1cc2oc(C)cc2n1CC(=O)Nc1cc(C)cc(C)c1	PG9 Ab binder 9.2 | PG9 bind confirm 16 | PGV04 Ab binding 26
CCCCCC(=O)NC1CCCCN(Cc2cccc(Cl)c2)C1=O (centres undefined)	none (no result: PG9 Ab binder, MsrA inhibitor, bovine MsrA act)
Cc1ccc(-c2cc(-c3nnc(SCC(=O)Nc4nccs4)n3N)[nH]n2)cc1	none (no result: PG9 Ab binder, MsrA inhibitor, bovine MsrA act)
CC(C)Oc1ccc(CC2CC(=O)NC2=O)cc1 (centres undefined)	none
Cc1c[nH]c2cccc(-c3ccc4c(c3)OCO4)c12	none (no result: PG9 Ab binder, MsrA inhibitor, bovine MsrA act)
COc1ccc(CN2CN3Cc4cc(OC)ccc4C3CS2(=O)=O)cc1 (centres undefined)	none (no result: PG9 Ab binder, MsrA inhibitor, bovine MsrA act)
Nn1c(SCC(=O)Nc2cc(C(F)(F)F)ccc2Cl)nnc1-c1n[nH]c2c1CCC2	none (no result: PG9 Ab binder, MsrA inhibitor, bovine MsrA act)
